A selection: hits, their analogues and other compounds. The true share with any hit is near 14%.
HCV inhibitor: HCV inhibition. AID 651820. Huh7.5.1 HCVcc-Cre infection, luciferase reporter, 44 h. hit rate 3.4% among 340,000. Potency, µM (top dose mostly 41.8 µM), for inactives: at the top dose activity change, negative = inhibition, hits mostly inhibitors; further: potency means the concentration at half of the fitted maximal effect
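Seed cells (1,000/well) for 4 h; treat with compound and infect with HCVcc-Cre, moi about 0.5. Incubate 44 h, then detect luciferase activity.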
LASV entry inh: blocks Lassa virus binding to or entry into cells; Lassa virus pseudotype entry inhibition, cell reporter; Potency, µM (doses to about 37.9 µM), without a hit: at the highest dose activity change, negative = inhibition, hits mostly inhibitors; hit rate 1.2% among 300,000; AID 540256; calls by dose curve; tested in HEK293 cells; further: potency means the concentration at half of the fitted maximal effect; nearly all actives have a fitted effect of over 50% in size
Pf growth 96h: inhibits malaria parasite growth, 96 h. P. falciparum luciferase reporter growth, 96 h. Potency, µM (top dose mostly 28.7 µM), for inactives: at the top dose activity change, negative = inhibition, usual class: inhibitors. hit rate 6.9% among 320,000. AID 504834; further: potency means the concentration at half of the fitted maximal effect
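Readout is luminescence from an integrated firefly luciferase in P. falciparum. Red cells, 2% hematocrit and 0.05% parasitemia final, were cultured with compound through two parasite generations (96 hours) at 37 C, 5% CO2.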
HCMV antiviral: inhibitors of human cytomegalovirus; AID 1259415; hit rate 4.5% among 410,000; activity change, negative = inhibition, % at 57.5 µM; HFF cells, HCMV-luciferase reporter, 72 h; hits give low values; in the data active means activity change below about -60%; inconclusive means no clear call, values can overlap the other calls; inactive means above about -39%
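Compounds were evaluated in HFFs infected with an HCMV luciferase reporter virus (MOI 1 PFU/cell). Luciferase in lysates collected 72 h post infection served as the replication measure.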
Marburg entry inh: blocks Marburg virus binding to or entry into cells. Potency, µM (highest dose often 37.8 µM), for inactives: at the highest dose activity change, negative = inhibition, actives largely listed as inhibitors. Marburg virus pseudotyped entry inhibition, cell reporter. hit rate 1.8% among 300,000; calls by dose curve; tested in HEK293 cells; further: potency means the concentration at half of the fitted maximal effect
Pf growth 48h: inhibits P. falciparum growth in the first generation, 48 h. P. falciparum luciferase growth in erythrocytes, 48 h. hit rate 5.9% among 310,000. Potency, µM (titrated, usually from 28.7 µM), inactives show at the top dose activity change, negative = inhibition, usual class: inhibitors; further: potency means the concentration at half of the fitted maximal effect
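Compounds are pin-transferred into medium, infected erythrocytes (2% hematocrit, 0.1% parasitemia final) are added, and plates sit one parasite generation at 37 C in 5% CO2. Detection reagent is then added and luminescence measured.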
An asterisk follows results filed as active; ? = inconclusive; . = no result shown; + = active, no number; [ ] = another dose, or the depositor's remark. Unless noted, the call rests on the fitted dose curve; in most records, active means well fitted inhibition curve with a large enough effect; inconclusive means small, poorly fitted or top-dose-only effect, or another doubt; inactive means no such curve, though single readings can be large or run the other way. On the % scale 0 is the no-effect control and ±100 the full control effect.

SMILES	HCV inhibitor	LASV entry inh	Pf growth 96h	HCMV antiviral	Marburg entry inh	Pf growth 48h
Oc1c(N=NC(=S)Nc2ccccc2F)c2ccccc2n1Cc1ccc(Cl)cc1	?	?	71.3%	71.9	?	2.33µM*
C#Cc1ccccc1C[C@]1(C(=O)OC)C=C[C@H](C)[C@@H](c2ccccc2Br)N1C(=O)C(F)(F)F	.	.	.	.	6.5%[14.2 µM]	.
Cc1cc(C(C)(C)C)ccc1OCCOCCN1CCCC1	?	?	?	-29.4	8.2µM*	-17.8%
CNS(=O)(=O)c1cn(CC(=O)N2CCN(c3cccc(C)c3C)CC2)cc1S(=O)(=O)NC	.	-20.1%[46.1 µM]	.	?	.	.
CSCC[C@H](NC(=O)COc1ccc(Cl)cc1Cl)c1nc2ccccc2[nH]1	?	-2.0%	?	-18.1	?	-5.3%
CN(C)S(=O)(=O)c1cccc(NC(=O)CSc2nc3ccccc3[nH]2)c1	?	?	-32.0%	-60.6*	?	-1.6%
CCOc1ccc(S(=O)(=O)N2CCN(C(=S)NC3CC3)CC2)cc1	-29.4%	-18.1%	?	?	-11.2%	4.15µM*
Cc1ccc(NC(=O)c2cccc(S(=O)(=O)N3CCN(C)CC3)c2)cc1F	12.6µM*	-0.7%[46.1 µM]	?	-5.6	?	?
CC(=O)c1ccc(NC(=O)CCC(=O)N2CC(C)Oc3ccc(C)cc32)cc1 (stereo not drawn)	10µM*	?	-1.0%	-20.3	6.8%[46.1 µM]	6.7%
O=C(Nc1cccc(S(=O)(=O)N2CCCCCC2)c1)c1cncc(Br)c1	11.2µM*	?	.	-22.2	?	.
COCC1CCN(C(=O)c2cc(COc3cccc4cnccc34)on2)CC1	7.08µM*	-8.7%[46.1 µM]	0.1%	+	-16.0%[46.1 µM]	7.0%
C=CCSc1nc2sc3c(c2c(=O)n1-c1ccc(C)cc1)CCN(C)C3	?	.	1.47µM*	-16.0	.	3.7µM*
COc1ccc(-c2ccc(N3C(c4cc(OC)cc(OC)c4)=Cc4ccc(OC)cc4C3CC(C)=O)cc2)cc1 (stereo not drawn)	.	.	.	-32.7	.	.
O=c1c2ccccc2nc(/C=C/c2ccc(O)c(O)c2)n1-c1ccccc1	-15.6%	.	-22.0%	77.7	.	?
CCOC(=O)Nc1ccc2c(CN3CCN(S(=O)(=O)c4ccc(C(C)C)cc4)CC3)cc(=O)oc2c1	?	.	10.4µM*	1.5	.	?
COc1cc(OC)cc(-c2oc(=O)c3cc(OC)c(OC)cc3c2C(F)(F)F)c1	1.7%	.	.	-24.1	.	.
CNC(=O)c1cnc2sc(N3CCCCCC3)nn2c1=O	.	?	.	46.8	.	.
COc1ccc(NC(=O)C(=O)NCC(c2ccco2)N2CCc3ccccc3C2)cc1OC (stereo not drawn)	?	?	?	16.1	?	11.7µM*
CN1CCc2c(sc3nc(SCC(=O)N4CCCCC4)n(-c4ccccc4)c(=O)c23)C1	?	.	3.29µM*	-7.7	.	11.7µM*
COc1cc(NC(=O)CN2CCN(C(=O)c3ccco3)CC2)c(C)cc1[N+](=O)[O-]	.	.	.	-12.4	.	.
O=C(Cn1nc(-c2ccc(Cl)cc2)ccc1=O)NCc1ccc2c(c1)OCO2	0.6%	.	10.7%	-7.8	.	.
COc1ccc(-c2cn(-c3ccc(C)c(Cl)c3)c(=S)[nH]2)cc1OC	?	-14.9%[46.1 µM]	63.1%	-65.6*	?	10.4µM*
Cc1cc(/C=N/NC(=O)CC#N)c(C)n1-c1ccc([N+](=O)[O-])cc1	-26.8%	-2.6%	?	-91.1*	-13.1%	-14.0%
CCN(c1ccccc1)S(=O)(=O)c1cccc(C(=O)NCC(c2ccco2)N2CCCCC2)c1 (stereo not drawn)	10µM*	-27.9%	.	-71.4*	?	.
CCOc1ccccc1Nc1ncccc1C(=O)O	14.9%	9.1%	0.7%	-1.4	?	.
SMILES	HCV inhibitor	LASV entry inh	Pf growth 96h	HCMV antiviral	Marburg entry inh	Pf growth 48h
Cc1cccc(-n2nc(CC#N)c(C#N)c2N)c1	1.3%	.	13.9%	-12.0	.	19.3%
CCOc1ccc(CNc2ccc3c(c2)ncn3C)cc1	-3.1%	-19.4%	10.4µM*	21.1	-9.3%	-12.8%
COc1cccc(NC(=O)N(CCCN2CCOCC2)C(C)c2cc3ccccc3o2)c1 (stereo not drawn)	9.1%	-7.2%	11.7µM*	0.8	21.8%	.
Cc1ccc(NS(=O)(=O)c2cc(-c3cnc(C4CC4)o3)ccc2C)cc1Cl	.	?	.	-64.2*	.	.
O=C(COC(=O)c1ccc(Br)o1)NCc1ccc2c(c1)OCO2	-6.7%	25.7%	.	7.0	-14.7%	.
CCc1ccc(NC(=O)CSC2=Nc3ccccc3C3=NC(CC(=O)NCc4ccccc4)C(=O)N23)cc1 (stereo not drawn)	.	0.5%[46.1 µM]	.	36.0	.	.
Cc1ccc(CSC2=Nc3sccc3C3=NC(=O)CN23)cc1	?	3.8%	?	-8.3	-21.0%	11.7µM*
CCOC(=O)Nc1ccc2c(C)cc(=O)oc2c1	-5.1%	?	?	163.7	7.1%	160.0%
CN(C(=O)n1cnc2ccccc21)c1ccccc1	-3.6%	0.3%	75.3%	-22.0	-7.9%	0.3%
CC1(C)O[C@H]2[C@@H](O1)[C@@H](C(=O)Nc1cc(F)ccc1F)O[C@@H]1OC(C)(C)O[C@@H]12	.	2.4%[46.1 µM]	.	-88.9*	12.2%[46.1 µM]	.
O=C1Cc2cc(S(=O)(=O)N3CCN(c4ccccc4)CC3)ccc2N1	-27.2%	-10.9%[46.1 µM]	?	35.8	-7.2%[46.1 µM]	-18.0%
Cc1ccc(/C([O-])=C(/C(=S)NCc2ccc3c(c2)OCO3)[n+]2ccc(N(C)C)cc2)c(C)c1	5.9%	?	-12.2%	-70.1*	-3.4%[14.2 µM]	-13.8%
COc1ccc(OC)c(Nc2nc3ccccc3nc2-n2nc(C)cc2C)c1	.	24.4%[46.1 µM]	.	-5.8	-2.9%[46.1 µM]	.
COC(=O)CC=C[C@@H](C)[C@@H](C=NO[C@@H](C)c1cn([C@H](CO)Cc2ccccc2)nn1)NS(=O)(=O)c1ccc(C)cc1	.	12.8%[14.3 µM]	.	.	-12.7%[14.2 µM]	.
COc1ccc(NC(=O)C(Sc2nnc(-c3ccncc3)n2-c2ccccc2C)c2ccccc2)cc1Cl (stereo not drawn)	?	-26.9%	?	-31.6	?	8.28µM*
CCOC(=O)c1ccccc1NC(=O)N1CCC(N2CCN(Cc3ccccc3)C(=O)C2=O)CC1	.	7.5%[46.1 µM]	.	5.4	.	.
CCN1C(=O)[C@@H]2[C@@H](c3ccc(-c4cccc(Cl)c4)c(OC)c3)N3CCCC[C@@]3(C(=O)OC)[C@@H]2C1=O	11.5%	.	3.7µM*	10.9	.	10.4µM*
CC1=C[C@@H](C)OC2(C1)C(=O)N(CC1CC1)c1cccc(Br)c12 (stereo partly drawn)	.	.	.	.	2.7%[14.2 µM]	.
Cc1ccc(CNc2nc(C)nc3sc4c(c23)CCC4)cc1	.	41.5%[14.3 µM]	?	?	?	-23.7%
CC(=O)N1CCCc2cc(S(=O)(=O)N3CCC(C(=O)NCc4ccc(N(C)C)cc4)CC3)ccc21	.	-9.1%[46.1 µM]	.	17.5	.	.
O=C(NCC1CCCO1)/C(=C/c1cn(-c2ccccc2)nc1-c1cccnc1)NC(=O)c1ccccc1 (stereo not drawn)	19.4%	-22.5%[46.1 µM]	-55.4%	1.8	-20.7%[46.1 µM]	?
COC(=O)CN1C(=O)COc2ccc(S(=O)(=O)NCc3ccccc3)cc21	1.6%	.	30.3%	-23.9	.	-1.0%
Cc1ccc(S(=O)(=O)N2c3cc(C)ccc3OCC2C(C)(C)C)cc1 (stereo not drawn)	?	-17.3%	?	-17.5	?	13.1µM*
